D2 ag-1: activates the human D2 dopamine receptor | hit rate 0.53% among 340,000 | P14416 | activation, % at 2 µM | AID 485358 | HEK293 T-REx D2 cells, calcium flux agonist mode;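 active = activation over 3 SD above normal in the single-dose calcium agonist read, cut at about 30% in these data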; also: 0% is about no effect
Target sequence (P14416 whole entry, looked up): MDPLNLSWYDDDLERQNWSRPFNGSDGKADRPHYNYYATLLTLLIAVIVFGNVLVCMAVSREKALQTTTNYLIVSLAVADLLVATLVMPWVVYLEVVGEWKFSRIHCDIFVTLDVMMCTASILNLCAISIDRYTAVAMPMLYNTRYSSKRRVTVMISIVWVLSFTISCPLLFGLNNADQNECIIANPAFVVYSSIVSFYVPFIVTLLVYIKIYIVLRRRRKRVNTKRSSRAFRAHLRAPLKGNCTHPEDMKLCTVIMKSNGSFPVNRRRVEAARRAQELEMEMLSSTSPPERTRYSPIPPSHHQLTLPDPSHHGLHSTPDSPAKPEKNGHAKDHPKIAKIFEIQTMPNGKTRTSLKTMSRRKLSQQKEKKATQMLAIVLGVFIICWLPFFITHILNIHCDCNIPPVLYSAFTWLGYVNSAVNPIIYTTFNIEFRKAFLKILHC
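In this primary screen, compounds producing a positive calcium signal within 180 s of addition to tetracycline-induced, force-coupled HEK293 Trex D2 cells are flagged; cells are dye-loaded with a no-wash calcium kit beforehand.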
D2 PAM-1: positive allosteric modulators of human D2 dopamine receptor. P14416. HEK293 T-REx D2, calcium flux, EC20 dopamine potentiation. potentiation, % at 10 µM. hit rate 0.34% among 340,000;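 active = potentiation over 3 SD above the plate norm, cut at about 30% in these data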; also: 0% is about no effect
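Tetracycline-induced Hek293 Trex D2 cells, force-coupled to calcium, loaded with no-wash calcium dye. Compound added with 180 s kinetic read for agonism, then EC20 dopamine and a further 180 s read for potentiation.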
D2 antag: D2 dopamine receptor (human) antagonism. HEK293 TREx D2 cells, calcium flux, dopamine EC80. P14416. hit rate 2% among 340,000. inhibition, % at 10 µM; in the data active = inhibition above about 30%; inactive = below that, where a call was filed; also: 0% is about no effect
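In this primary screen, negative modulation is detected by tracking calcium flux after an EC80 dopamine challenge in inducible HEK293 T-REx D2 cells preexposed to test compound for 180 s.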
D2 ag-2: human D2 receptor agonism in beta-arrestin assay | P14416 | AID 624465 | DiscoveRx PathHunter D2 beta-arrestin, luminescence, 90 min; 100% = 57 uM dopamine signal | hit rate 0.084% among 360,000 | activation, % (no concentration beside the values); in the data active = activation above about 40%; inconclusive = between about 15% and that limit
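Agonist mode: compounds alone added to overnight-plated D2 PathHunter cells for 90 min at 37 C, with 57 uM final dopamine (EC100) defining full response. Beta-arrestin recruitment detected by chemiluminescent reagent, read after 1 h at ambient temperature.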
D2 PAM-2: potentiates the human D2 dopamine receptor allosterically. potentiation, % (concentration not given with the values). AID 624464. DiscoveRx D2 beta-arrestin cells, luminescence, 90 min; 100% = 57 uM dopamine signal. hit rate 0.23% among 360,000; in the data active = potentiation above about 50%; inconclusive = mostly about 30% to 49%
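PathHunter beta-arrestin assay in DiscoveRx D2 cells. Compounds were added with an EC20 of dopamine (50 nM final) for 90 min at 37 deg C. Luminescence was read 1 h after detection reagent, with 57 uM dopamine as the EC100 control.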
Numbers without * were called inactive. Compounds with a hit are over-represented: about 2.4% of the library has one in this group of screens.

Results for Cc1ccc(-n2nc(CO)c(C(=O)NCCC(C)C)n2)cc1C ?
D2 ag-1: 1; D2 PAM-1: -19

What do the screens show for `COCCNCCCCOc1ccccc1-c1ccccc1`?
D2 ag-1: 1; D2 PAM-1: -34; D2 antag: 92*; D2 ag-2: -5; D2 PAM-2: -36

What do the screens show for `CNCCCC1c2ccccc2C=Cc2ccccc21`?
D2 ag-1: 3; D2 PAM-1: -26; D2 antag: 75*; D2 ag-2: 2; D2 PAM-2: -27

Results for CCOc1cccc(-c2c(C(=O)N/N=C/c3ccncc3)nnn2-c2nonc2N)c1 ?
D2 ag-1: -1; D2 PAM-1: 0; D2 antag: -3; D2 ag-2: 4; D2 PAM-2: 0

Results for Cc1cc(C)c(S(=O)(=O)N2CCN(C(=O)C(C)Cn3nc(C)nc3C)CC2)c(C)c1 (configuration not stated) ?
D2 ag-1: 1; D2 PAM-1: 12; D2 antag: 35*; D2 ag-2: 3; D2 PAM-2: -9

How did Cn1c(=O)oc2cc(S(=O)(=O)NC(CC(=O)O)c3cccc(Br)c3)ccc21 (configuration not stated) do in these assays?
D2 ag-1: 1; D2 PAM-1: -3

What do the screens show for `O=C(NCC1COc2ccccc2O1)c1ccc(Cl)c(S(=O)(=O)N2CCOCC2)c1` (configuration not stated)?
D2 ag-1: 1; D2 PAM-1: -1; D2 antag: 31*; D2 ag-2: -2; D2 PAM-2: -1

What do the screens show for `CSCSC1=C(C#N)C(c2ccc(Cl)cc2)C(C(C)=O)=C(C)N1` (configuration not stated)?
D2 ag-1: 2; D2 PAM-1: -4; D2 antag: 32*

How did CCc1ccc(Sc2cc(C(=O)O)c3ccccc3n2)cc1 do in these assays?
D2 ag-1: 0; D2 PAM-1: 17

What do the screens show for `NC(N)=NCc1cccc(I)c1`?
D2 ag-1: 1; D2 PAM-1: -5; D2 antag: 34*; D2 ag-2: 5; D2 PAM-2: -17

How did CCN(CC)S(=O)(=O)c1ccc(C(=O)N2CCN(CCN3C(=O)c4cccc5cccc(c45)C3=O)CC2)cc1 do in these assays?
D2 ag-1: 1; D2 PAM-1: 6; D2 antag: 1

How did O=C(NCc1ccccc1Cl)c1ccc2c(c1)NC(=O)C(CS(=O)(=O)Cc1ccc(Cl)cc1)N2 (configuration not stated) do in these assays?
D2 PAM-1: 6

How did Cc1ccc(NC(=O)c2oc3ccccc3c2NC(=O)C23CC4CC(CC(C4)C2)C3)cc1 do in these assays?
D2 ag-1: 1; D2 PAM-1: 4

How did CC(C)N(Cc1nc(-c2ccc(Cl)cc2)no1)C(=O)c1ccco1 do in these assays?
D2 ag-1: 0; D2 PAM-1: 15

What do the screens show for `Nc1nc(N)c(S(=O)(=O)c2ccccc2)c(Nc2ccc(Br)cc2)n1`?
D2 PAM-1: 19

What do the screens show for `COc1cc(C2C(C#N)=C(N)Oc3n[nH]c(-c4cccnc4)c32)ccc1OCC(N)=O` (configuration not stated)?
D2 ag-1: 1; D2 PAM-1: -5; D2 antag: 30*; D2 ag-2: -4; D2 PAM-2: -8

Results for CN(CCN1CCc2ccccc2C1)Cc1nc(Cc2ccccc2F)no1 ?
D2 ag-1: -2; D2 PAM-1: -12; D2 antag: 41*; D2 ag-2: 1; D2 PAM-2: -15

Results for CCOC(=O)N1CCC(N2CCN(S(=O)(=O)CC)CC2)CC1 ?
D2 ag-1: 0; D2 PAM-1: -3; D2 antag: -4; D2 ag-2: 2; D2 PAM-2: -12

How did Cc1cccc(-c2nc(CS(=O)CC(=O)NCc3cccs3)c(C)o2)c1 (configuration not stated) do in these assays?
D2 ag-1: 0; D2 PAM-1: 3; D2 antag: 39*; D2 ag-2: -9; D2 PAM-2: -3
